As usually defined, the AC50 is the midpoint of the concentration-response curve, whichever way the signal moves.

Drawing on PubChem BioAssay (EPA / NIEHS), this text covers outcome and AC50 for seven compounds.

“And” between values parts separate entries of the source, which are not always exact repeats. Equal entries are not always repeated. Records with an inconclusive call do not appear. A structure can be active in one record and inactive in another. The source made the active and inactive calls. The calls were made as follows, unless noted: active = hit-call score of the fitted dose curve at least 0.9, where 1 is the maximum; inactive = score below 0.9.

The nature of assay [1]: ATG_M_06_TRANS: Attagene TRANS-FACTORIAL HepG2 Assay for M06 Transcription Factor (Internal Marker) (AID 2282983; active = hit-call score of the fitted dose curve at least 0.9, where 1 is the maximum;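 also: reporter transcript level by RT-PCR then capillary electrophoresis fluorescence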). The following applies: HepG2 Attagene TRANS M06 internal marker reporter. The method in brief:
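In this multiplexed HepG2 system, compounds are incubated 24 h with cells carrying GAL4-UAS reporter units. Reporter RNA is amplified and resolved by capillary electrophoresis, and induction is scored against DMSO.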

Assay [2] in a line: ATG_M_32_TRANS: Attagene TRANS-FACTORIAL HepG2 Assay for M32 Transcription Factor (Internal Marker) (AID 2282984; active = hit-call score of the fitted dose curve at least 0.9, where 1 is the maximum;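 also: transcript level of a background control reporter unit measured by RT-PCR and capillary electrophoresis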). The following applies: HepG2 Attagene TRANS M32 internal marker reporter. The method in brief:
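Cell-based TRANS-format assay in HepG2: exogenous chimeric GAL4 reporter units transiently expressed, compounds applied 24 h. Reporter mRNA detected by RT-PCR plus capillary electrophoresis; this readout is an internal background marker.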

The target of assay [3] is Nuclear receptor subfamily 4 group A member 2 (Homo sapiens) (UniProt P43354). As to the kind of experiment: ATG_NURR1_TRANS: Attagene TRANS-FACTORIAL HepG2 Assay for human Nuclear Receptor Related Protein 1 (NURR1) (AID 2282985; active = hit-call score of the fitted dose curve at least 0.9, where 1 is the maximum). The following applies: HepG2 Attagene TRANS reporter, mRNA readout. The method in brief: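 Measures transcriptional activation by an exogenous NR-Gal4 chimera in transfected HepG2 liver cells. After 24 h, reporter RNA is reverse-transcribed, amplified and resolved by capillary electrophoresis; DMSO defines baseline.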

The target of assay [4] is Transcriptional activator Myb (Homo sapiens) (UniProt P10242). As to the kind of experiment: ATG_Myb_CIS: Attagene CIS-FACTORIAL HepG2 Assay for human Myeloblastosis (Myb) Proto-Oncogene Transcription Factor (AID 2282986). The following applies: HepG2 Attagene CIS-FACTORIAL Myb reporter transcription; actives raise or lower the signal. The method in brief: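 HepG2 cells were transiently transfected with cis-regulated multiple reporter transcription units reflecting endogenous Myb activity, then exposed to compound for 24 hours. Reporter mRNA was measured by RT-PCR with capillary electrophoresis; bidirectional fitting versus DMSO baseline.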

Assay [5] concerns the target Nuclear respiratory factor 1 (Homo sapiens) (UniProt Q16656). Kind of assay: ATG_NRF1_CIS: Attagene CIS-FACTORIAL HepG2 Assay for human Nuclear Respiratory Factor 1 (NRF1) Orphan Gene (AID 2282987). The following applies: HepG2 NRF1 cis-element reporter, Attagene multiplex; actives raise or lower the signal. The essentials: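 HepG2 cells transiently transfected with multiple reporter transcription units under cis-regulatory promoter control, so endogenous transcription-factor activity is read. After 24 h compound exposure, reporter mRNA quantified by RT-PCR, fluorescent labelling, HpaI digestion and capillary electrophoresis; bidirectional fitting versus DMSO.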

A short description of assay [6]: ATG_NFI_CIS: Attagene CIS-FACTORIAL HepG2 Assay for human Nuclear Factor I (NFI) (AID 2282989). The following applies: HepG2 cis-regulatory reporter, NFI response element transcription; actives raise or lower the signal. The essentials: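 Multiplexed cis-reporter system in human HepG2 cells reports native TF activity as reporter mRNA induction 24 h post-dose. Fragments labelled with 6-FAM, HpaI-digested and resolved by capillary electrophoresis; activity fitted both directions versus DMSO.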

Assay [7] concerns the target Myc proto-oncogene protein (Homo sapiens) (UniProt P01106). As to the kind of experiment: ATG_Myc_CIS: Attagene CIS-FACTORIAL HepG2 Assay for human Myelocytomatosis (Myc) Proto-Oncogene Transcription Factor (AID 2282990). The following applies: HepG2, Attagene cis-reporter transcription factor activity; actives raise or lower the signal. The method in brief: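 HepG2, transient MRTU transfection (cis promoters, endogenous TFs); 24 h dosing; TriZol RNA → oligo(dT) RT → PCR → 6-FAM primer extension → HpaI cut → CE. Bidirectional fit vs DMSO.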

Assay [8] is described as follows: ATG_NF_kB_CIS: Attagene CIS-FACTORIAL HepG2 Assay for human Nuclear Factor Kappa B (NF-kB) (AID 2282991). The following applies: HepG2 Attagene cis-factorial NF-kB reporter mRNA; actives raise or lower the signal. The method in brief: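 HepG2 cells transiently transfected with multiplexed cis-element reporter units measuring endogenous transcription factor activity; reporter mRNA read 24 h after dosing by RT-PCR, fluorescent labelling, HpaI digestion and capillary electrophoresis. Bidirectional fit against DMSO baseline.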

A short description of assay [9]: ATG_NRF2_ARE_CIS: Attagene CIS-FACTORIAL HepG2 Assay for human Nuclear Factor Erythroid 2 Related Factor 2 (NFR2) response to Antioxidant Response Elements (ARE) (AID 2282992).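 As to AC50: reporter mRNA level measured by RT-PCR and capillary electrophoresis fluorescence.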 The following applies: HepG2 Attagene ARE/NRF2 reporter, transcription factor activity; actives raise or lower the signal. The method in brief: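 Fluorescence intensity of reporter-specific cDNA fragments, separated by capillary electrophoresis, reflects mRNA induction in transfected HepG2 cells at 24 h. Activity is fitted bidirectionally, DMSO serving as baseline.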

Assay [10] is described as follows: ATG_Oct_MLP_CIS: Attagene CIS-FACTORIAL HepG2 Assay for human Octamer-Binding Transcription Factor (Oct) (AID 2282993). The following applies: HepG2 Attagene cis-factorial Oct reporter, mRNA; actives raise or lower the signal. The method in brief: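 After 24 h compound exposure, transfected HepG2 cells were lysed for total RNA; reporter-specific cDNA was PCR-amplified, fluorescently labelled and sized by capillary electrophoresis. Bidirectional curve fitting used DMSO as baseline.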

The target of assay [11] is Cellular tumor antigen p53 (Homo sapiens) (UniProt P04637). Kind of assay: ATG_p53_CIS: Attagene CIS-FACTORIAL HepG2 Assay for human p53 Transcription Factor (AID 2282994). The following applies: HepG2 p53 cis-element reporter, Attagene mRNA; actives raise or lower the signal. The essentials: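 Transiently transfected HepG2 (multiple cis reporter transcription units); exposure 24 h; reporter RNA via RT-PCR, 6-FAM extension, 2 h HpaI digest at 37 C, CE detection; DMSO baseline.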

In assay [12] the target is human Peroxisome Proliferator-activated Receptor delta (PPARd), PPARD (gene 5467) (UniProt Q03181). Kind of assay: ATG_PPARd_TRANS: Attagene TRANS-FACTORIAL HepG2 Assay for human Peroxisome Proliferator-activated Receptor delta (PPARd) (AID 2283002; active = hit-call score of the fitted dose curve at least 0.9, where 1 is the maximum). The essentials:
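Transient HepG2 transfection (multiple GAL4-UAS RTUs, chimeric receptor-Gal4); 24 h dosing; total RNA → oligo(dT) RT → PCR → 6-FAM primer extension → HpaI cut → CE. Positive direction vs DMSO.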

Assay [13] deals with human Peroxisome Proliferator-activated Receptor alpha (PPARa), PPARA (gene 5465) (UniProt Q07869). Kind of assay: ATG_PPARa_TRANS: Attagene TRANS-FACTORIAL HepG2 Assay for human Peroxisome Proliferator-activated Receptor alpha (PPARa) (AID 2283001; active = hit-call score of the fitted dose curve at least 0.9, where 1 is the maximum). The method in brief: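 Transfected HepG2 cells treated with test chemical for 24 h. RNA isolated, reverse-transcribed with oligo(dT), PCR-amplified, FAM-labelled and HpaI-digested. Fragments sized by capillary electrophoresis; gain-of-signal fit relative to DMSO.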

Assay [14] deals with Hepatocyte nuclear factor 4-alpha (Homo sapiens) (UniProt P41235). Kind of assay: ATG_HNF4a_TRANS: Attagene TRANS-FACTORIAL HepG2 Assay for human Hepatocyte Nuclear Factor 4 alpha (HNF4a) (AID 2282982; active = hit-call score of the fitted dose curve at least 0.9, where 1 is the maximum). The following applies: HepG2 HNF4a transactivation reporter, mRNA readout. The essentials: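 Multiplexed reporter assay: transfected HepG2, 24 h exposure, total RNA → oligo(dT) RT → PCR → 6-FAM extension → HpaI digest → CE fluorescence. DMSO = negative control.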

Assay [15] in a line: BSK_3C_TissueFactor: BioMAP Diversity Plus: 3C Assay for Tissue Factor Biomarker Activity (AID 2282997). The following applies: BioMAP 3C HUVEC, tissue factor biomarker readout; actives raise or lower the signal. The method in brief: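 Readout: Tissue Factor ELISA. Cells: human primary umbilical vein endothelium. Time: 24 h after dosing. Analysis: bidirectional fit, DMSO baseline.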

The nature of assay [16]: BSK_3C_uPAR: BioMAP Diversity Plus: 3C Assay for Urokinase-type plasminogen activator receptor (uPAR) Biomarker Activity (AID 2282998). The following applies: BioMAP 3C HUVEC, uPAR biomarker ELISA; actives raise or lower the signal. The essentials: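 Values derive from bidirectional curve fitting relative to DMSO, which served as baseline of activity. uPAR was measured by ELISA in human umbilical vein endothelial primary cultures 24 h after compound addition.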
A general note: ELISA stands for enzyme-linked immunosorbent assay.

Assay [17] in a line: BSK_3C_VCAM1: BioMAP Diversity Plus: 3C Assay for Vascular cell adhesion molecule 1 (VCAM1) Biomarker Activity (AID 2282999). The following applies: BioMAP 3C HUVEC, VCAM1 ELISA, cytokine-stimulated; actives raise or lower the signal. The method in brief: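 Activity fitted in both directions relative to DMSO, with ELISA measurement of the surface marker on primary HUVEC (3C) at 24 h post-treatment; parallel SRB staining (0.1% SRB, TCA-fixed, 560 nm) flagged overt cytotoxicity.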

The nature of assay [18]: BSK_4H_Eotaxin3: BioMAP Diversity Plus: 4H Assay for Eotaxin 3 Biomarker Activity (AID 2283000).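 Also: CCL26 protein level quantified by ELISA in parallel with SRB cytotoxicity check.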 The following applies: primary human endothelial cells (HUVEC); actives raise or lower the signal. The essentials: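 HUVEC, 24 h post-dose, ELISA for Eotaxin-3/CCL26. Gain or loss of signal fitted bidirectionally vs DMSO baseline.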

Myc proto-oncogene protein (Homo sapiens), sequence (P01106 whole entry, looked up): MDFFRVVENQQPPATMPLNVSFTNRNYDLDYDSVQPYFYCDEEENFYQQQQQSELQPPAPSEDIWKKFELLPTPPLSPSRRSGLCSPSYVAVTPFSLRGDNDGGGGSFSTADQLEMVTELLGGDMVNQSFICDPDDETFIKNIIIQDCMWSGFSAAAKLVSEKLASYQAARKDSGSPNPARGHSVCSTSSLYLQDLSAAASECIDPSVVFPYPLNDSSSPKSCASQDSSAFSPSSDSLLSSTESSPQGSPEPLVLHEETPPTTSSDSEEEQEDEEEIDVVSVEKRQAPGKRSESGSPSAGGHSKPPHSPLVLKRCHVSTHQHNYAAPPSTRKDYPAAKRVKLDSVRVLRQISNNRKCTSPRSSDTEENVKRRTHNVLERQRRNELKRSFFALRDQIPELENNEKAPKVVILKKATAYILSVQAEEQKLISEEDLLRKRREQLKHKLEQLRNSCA
Hepatocyte nuclear factor 4-alpha (Homo sapiens), sequence (P41235 whole entry, looked up): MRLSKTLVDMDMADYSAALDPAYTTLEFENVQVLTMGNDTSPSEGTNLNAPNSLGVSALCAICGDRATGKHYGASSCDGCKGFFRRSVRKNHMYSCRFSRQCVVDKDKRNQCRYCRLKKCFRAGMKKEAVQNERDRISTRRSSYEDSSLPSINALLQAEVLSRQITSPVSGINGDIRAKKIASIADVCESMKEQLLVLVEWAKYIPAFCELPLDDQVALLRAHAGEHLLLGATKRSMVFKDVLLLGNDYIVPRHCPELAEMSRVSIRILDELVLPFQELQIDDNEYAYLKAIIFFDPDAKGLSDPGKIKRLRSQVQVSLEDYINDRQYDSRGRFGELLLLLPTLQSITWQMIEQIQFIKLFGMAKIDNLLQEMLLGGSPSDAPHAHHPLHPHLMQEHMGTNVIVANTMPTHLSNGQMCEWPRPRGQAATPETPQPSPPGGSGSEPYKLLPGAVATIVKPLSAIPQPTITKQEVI
Nuclear receptor subfamily 4 group A member 2 (Homo sapiens), sequence (P43354 whole entry, looked up, the tested form may be a part): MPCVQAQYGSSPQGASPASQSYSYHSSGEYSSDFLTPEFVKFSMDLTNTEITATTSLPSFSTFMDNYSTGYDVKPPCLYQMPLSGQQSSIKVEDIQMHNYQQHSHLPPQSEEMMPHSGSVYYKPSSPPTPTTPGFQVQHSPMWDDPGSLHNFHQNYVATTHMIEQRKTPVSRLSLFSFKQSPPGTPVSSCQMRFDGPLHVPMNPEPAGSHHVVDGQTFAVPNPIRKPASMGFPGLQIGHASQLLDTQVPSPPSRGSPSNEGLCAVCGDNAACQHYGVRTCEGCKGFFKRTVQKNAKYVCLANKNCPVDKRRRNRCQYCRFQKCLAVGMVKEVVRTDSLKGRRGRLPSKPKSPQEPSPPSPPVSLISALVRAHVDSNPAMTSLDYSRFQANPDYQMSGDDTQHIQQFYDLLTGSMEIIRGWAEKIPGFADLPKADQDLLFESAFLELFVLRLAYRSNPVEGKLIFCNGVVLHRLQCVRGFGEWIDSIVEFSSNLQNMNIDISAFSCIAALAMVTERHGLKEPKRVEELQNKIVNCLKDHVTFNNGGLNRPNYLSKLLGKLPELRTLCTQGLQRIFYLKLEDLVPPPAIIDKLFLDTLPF
Nuclear respiratory factor 1 (Homo sapiens), sequence (Q16656 whole entry, looked up): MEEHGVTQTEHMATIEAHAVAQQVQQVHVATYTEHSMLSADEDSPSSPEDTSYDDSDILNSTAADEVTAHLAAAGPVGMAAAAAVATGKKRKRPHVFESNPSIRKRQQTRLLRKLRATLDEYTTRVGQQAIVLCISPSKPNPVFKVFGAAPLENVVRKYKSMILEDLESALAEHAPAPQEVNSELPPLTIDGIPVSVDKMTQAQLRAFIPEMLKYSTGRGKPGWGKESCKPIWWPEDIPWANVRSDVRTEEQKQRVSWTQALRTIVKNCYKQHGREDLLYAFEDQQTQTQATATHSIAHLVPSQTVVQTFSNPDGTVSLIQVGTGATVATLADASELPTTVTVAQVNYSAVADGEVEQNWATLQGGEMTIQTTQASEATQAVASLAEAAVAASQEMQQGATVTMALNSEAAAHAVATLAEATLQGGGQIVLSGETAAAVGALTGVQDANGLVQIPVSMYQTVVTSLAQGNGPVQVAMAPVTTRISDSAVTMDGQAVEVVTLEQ
Cellular tumor antigen p53 (Homo sapiens), sequence (P04637 whole entry, looked up): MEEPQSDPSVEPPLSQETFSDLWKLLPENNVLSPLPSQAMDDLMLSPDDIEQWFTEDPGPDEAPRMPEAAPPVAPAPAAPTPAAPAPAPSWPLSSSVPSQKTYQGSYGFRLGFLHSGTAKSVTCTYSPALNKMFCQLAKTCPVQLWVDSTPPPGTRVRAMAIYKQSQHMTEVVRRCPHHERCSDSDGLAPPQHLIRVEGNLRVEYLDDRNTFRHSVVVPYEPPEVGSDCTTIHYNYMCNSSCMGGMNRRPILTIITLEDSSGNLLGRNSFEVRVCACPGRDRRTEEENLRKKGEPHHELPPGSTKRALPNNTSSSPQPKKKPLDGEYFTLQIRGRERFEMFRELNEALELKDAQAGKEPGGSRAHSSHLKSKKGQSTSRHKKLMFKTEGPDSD
human Peroxisome Proliferator-activated Receptor alpha (PPARa), PPARA (gene 5465), sequence (Q07869 whole entry, looked up, the tested form may be a part): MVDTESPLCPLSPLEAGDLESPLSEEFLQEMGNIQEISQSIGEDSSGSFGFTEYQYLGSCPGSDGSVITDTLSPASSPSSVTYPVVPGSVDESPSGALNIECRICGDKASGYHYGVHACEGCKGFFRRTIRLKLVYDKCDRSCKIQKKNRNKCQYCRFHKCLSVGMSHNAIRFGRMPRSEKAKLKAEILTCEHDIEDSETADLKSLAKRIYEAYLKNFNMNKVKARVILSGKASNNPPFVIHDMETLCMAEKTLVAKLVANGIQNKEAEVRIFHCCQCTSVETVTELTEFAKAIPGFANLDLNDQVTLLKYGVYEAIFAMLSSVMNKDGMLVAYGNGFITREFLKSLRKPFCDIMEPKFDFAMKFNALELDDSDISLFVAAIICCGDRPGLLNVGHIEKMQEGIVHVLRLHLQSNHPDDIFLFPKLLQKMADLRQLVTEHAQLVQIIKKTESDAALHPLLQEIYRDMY
human Peroxisome Proliferator-activated Receptor delta (PPARd), PPARD (gene 5467), sequence (Q03181 whole entry, looked up, the tested form may be a part): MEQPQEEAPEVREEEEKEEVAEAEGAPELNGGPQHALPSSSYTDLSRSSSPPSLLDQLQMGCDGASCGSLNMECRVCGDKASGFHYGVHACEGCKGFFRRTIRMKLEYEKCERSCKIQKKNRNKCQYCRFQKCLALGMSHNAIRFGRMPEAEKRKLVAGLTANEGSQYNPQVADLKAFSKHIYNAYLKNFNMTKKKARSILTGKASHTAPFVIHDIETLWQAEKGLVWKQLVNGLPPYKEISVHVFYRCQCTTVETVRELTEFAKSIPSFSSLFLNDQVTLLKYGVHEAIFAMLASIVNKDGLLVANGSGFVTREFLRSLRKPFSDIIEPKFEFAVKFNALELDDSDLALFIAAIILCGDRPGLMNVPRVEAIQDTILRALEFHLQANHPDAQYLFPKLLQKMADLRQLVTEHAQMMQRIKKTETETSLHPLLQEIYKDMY
Transcriptional activator Myb (Homo sapiens), sequence (P10242 whole entry, looked up): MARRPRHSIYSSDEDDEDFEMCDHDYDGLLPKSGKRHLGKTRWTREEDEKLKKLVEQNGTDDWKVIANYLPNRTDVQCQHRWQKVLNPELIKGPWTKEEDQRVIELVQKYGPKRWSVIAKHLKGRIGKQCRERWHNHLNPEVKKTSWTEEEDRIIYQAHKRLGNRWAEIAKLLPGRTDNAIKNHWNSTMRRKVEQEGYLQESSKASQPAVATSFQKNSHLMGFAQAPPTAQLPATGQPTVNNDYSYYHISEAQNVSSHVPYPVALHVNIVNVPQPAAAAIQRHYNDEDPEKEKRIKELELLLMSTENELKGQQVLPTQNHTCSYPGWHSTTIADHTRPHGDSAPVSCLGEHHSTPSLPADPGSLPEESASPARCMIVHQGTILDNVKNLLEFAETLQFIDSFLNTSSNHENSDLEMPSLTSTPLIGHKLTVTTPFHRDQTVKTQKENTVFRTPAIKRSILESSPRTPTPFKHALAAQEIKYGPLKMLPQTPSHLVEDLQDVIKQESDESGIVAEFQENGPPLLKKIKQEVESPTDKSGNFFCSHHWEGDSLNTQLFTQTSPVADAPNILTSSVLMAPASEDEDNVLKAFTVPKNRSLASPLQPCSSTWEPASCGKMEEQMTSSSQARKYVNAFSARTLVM

As to `Cc1cc(C(C)(C)C)c(O)c(C(C)(C)C)c1`, the outcome in assay [1], in [2], in assay [4], in [5], in assay [8] and in assay [11] was inactive. Also, in assay [12], the outcome was inactive. The AC50 in assay [3] is 0.82 µM (active); in [5], 94.7 µM (active); in assay [6] it was 51.6 µM (active) and 20.5 µM (active); in assay [7] it was 51 µM (active) and 92.8 µM (active); in assay [9], 57.7 µM (active) and 60 µM (active); in assay [10], 33.4 µM (active) and 89.4 µM (active).
Regarding `Cc1ccccc1C(OCCN(C)C)c1ccccc1` (centres undefined), the outcome in assay [1], in [2], in assay [3], in [4], in [5] and in assay [6] was inactive. The compound was classed as inactive in [7], in assay [8], in assay [9], in assay [10], in [13] and in assay [12]. The AC50 is 71.4 µM (active) in assay [9]; 119 µM (active) in assay [10]; 52.6 µM (active) and 88.3 µM (active) in assay [11].
Take `COC(=O)CC(C(C)=O)C(=O)OC` (centres undefined): the compound was classed as inactive in [14], in assay [1], in assay [4], in [5], in assay [6] and in assay [7]. The outcome in assay [8], in assay [9], in assay [10], in assay [11], in assay [13] and in [12] was inactive.
As to `Cc1cncc(C)c1`, the result in [14], in [4], in assay [5], in [7], in assay [8] and in assay [9] was inactive. For the same compound, the outcome in [10], in assay [11], in assay [13] and in assay [12] was inactive.
For `CCCCC(CC)C(=O)OCCOCCOCCOCCOC(=O)C(CC)CCCC` (centres undefined), the compound was called inactive in assay [1], in assay [2], in assay [3], in assay [4], in [5] and in [6]. Further, the outcome in assay [7], in assay [8], in assay [10], in assay [15], in assay [16] and in assay [17] was inactive. Also, the result in assay [18] and in [13] was inactive. For the same compound, the AC50 in assay [9] is 100 µM (active).
As to `CCCCCC(C)OC(=O)COc1ccc(Cl)c2cccnc12` (centres undefined), the outcome in assay [14], in [1], in assay [4], in assay [5], in [6] and in assay [7] was inactive. Besides, the call in assay [10], in assay [11], in [13] and in assay [12] was inactive. For the same compound, the AC50 in assay [9] is 42.4 µM (active).
With `O=C1NS(=O)(=O)c2ccccc21`, the compound was classed as inactive in assay [14], in [2], in [4], in [5], in assay [7] and in [9]. Besides, the outcome in assay [10], in assay [15], in [16], in [17], in assay [18] and in [13] was inactive. Further, in [12], the compound was called inactive.
